This note sets out measurements from PubChem BioAssay (EPA / NIEHS).

Broadly, the AC50 is the midpoint of the concentration-response curve, whichever way the signal moves.

Read-out in test [1]: Matrix Metallopeptidase 9 (MMP9), MMP9 (gene 4318)
The test can be described thus: BSK_KF3CT_MMP9: BioMAP Diversity Plus: KF3CT Assay for Matrix Metallopeptidase 9 (MMP9) Biomarker Activity (AID 2283074).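 As to AC50: MMP9 protein level quantified by ELISA in the co-culture.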 Particulars: primary human keratinocytes with fibroblasts; actives raise or lower the signal. In short, it runs like this:
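Keratinocyte plus foreskin fibroblast human primary skin co-culture was dosed with chemical and MMP-9 was quantified by ELISA 24 h later. Bidirectional curve fitting used DMSO as negative control and activity baseline.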

Read-out in test [2]: urokinase plasminogen activator (uPA), PLAU (gene 5328)
Description: BSK_KF3CT_uPA: BioMAP Diversity Plus: KF3CT Assay for urokinase plasminogen activator (uPA) Biomarker Activity (AID 2283075). Particulars: primary human keratinocytes with fibroblasts; actives raise or lower the signal. In short, it runs like this:
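Human keratinocyte plus foreskin fibroblast primary co-culture exposed to chemical for 24 h. uPA levels were quantified by ELISA, and activity was fitted bidirectionally against a DMSO negative-control baseline.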

Read-out in test [3]: CD40, CD40 (gene 958)
Description: BSK_LPS_CD40: BioMAP Diversity Plus: LPS Assay for CD40 Biomarker Activity (AID 2283076). As to conditions: primary human HUVEC with PBMC; actives raise or lower the signal. In short, it runs like this:
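Primary human umbilical vein endothelial cells co-cultured with peripheral blood mononuclear cells, LPS-stimulated, were dosed with chemical and read 24 h later. CD40 levels were measured by ELISA and fitted bidirectionally against DMSO as negative control and baseline.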

Read-out in test [4]: E-selectin (Homo sapiens) (UniProt P16581)
Description: BSK_LPS_Eselectin: BioMAP Diversity Plus: LPS Assay for Eselectin Biomarker Activity (AID 2283077). Particulars: primary human HUVEC with PBMC; actives raise or lower the signal. In short, it runs like this: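 Human umbilical vein endothelial cells co-cultured with peripheral blood mononuclear cells under LPS stimulation; E-selectin measured by ELISA 24 h after chemical dosing. Activity fitted bidirectionally against DMSO as negative control and baseline.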

Read-out in test [5]: Interleukin-8 (IL8), CXCL8 (gene 3576)
The test can be described thus: BSK_LPS_IL8: BioMAP Diversity Plus: LPS Assay for Interleukin-8 (IL8) Biomarker Activity (AID 2283078). As to conditions: primary human HUVEC with PBMC; actives raise or lower the signal. An outline of the steps:
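Human umbilical vein endothelial cells co-cultured with PBMC were stimulated with LPS; IL-8 levels were measured by ELISA 24 h after chemical dosing. Activity was fitted bidirectionally against DMSO as negative control and baseline.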

Test [6] in a line: BSK_LPS_SRB: Viability Assessment in the BioMAP Diversity Plus: LPS Assay (AID 2283079).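 Also: total protein by sulforhodamine B absorbance as a cytotoxicity measure; measured one day after compound addition; fitted in both directions against DMSO so loss or gain of signal counts.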 Particulars: primary human HUVEC with PBMC. An outline of the steps:
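Human umbilical vein endothelial cells co-cultured with PBMC (LPS system) were dosed for 24 h. Total protein was stained with 0.1% sulforhodamine B after 10% TCA fixation, read at 560 nm, and fitted bidirectionally against DMSO baseline.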

Read-out in test [7]: Monocyte Chemoattractant Protein-1 (MCP1), CCL2 (gene 6347)
The test can be described thus: BSK_LPS_MCP1: BioMAP Diversity Plus: LPS Assay for Monocyte Chemoattractant Protein-1 (MCP1) Biomarker Activity (AID 2283081).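 As to AC50: secreted MCP-1 protein quantified by ELISA in culture supernatant.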 As to conditions: primary human HUVEC with PBMC; actives raise or lower the signal. An outline of the steps: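 HUVEC plus PBMC co-culture (human primary cells, LPS system) exposed to test chemical for 24 h; MCP-1 measured by ELISA. Bidirectional curve fitting against DMSO baseline; parallel SRB total-protein staining flags overt cytotoxicity.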

A short description of test [8]: BSK_LPS_PGE2: BioMAP Diversity Plus: LPS Assay for Prostaglandin E2 (PGE2) Biomarker Activity (AID 2283082). Particulars: primary human HUVEC with PBMC; actives raise or lower the signal. In short, it runs like this: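 Endpoint derived from bidirectional curve fitting versus DMSO of ELISA-measured PGE2 in LPS-stimulated human primary vascular co-culture (HUVEC with PBMC) harvested at 24 h.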

Read-out in test [9]: Macrophage colony-stimulating factor (MCSF), CSF1 (gene 1435)
Description: BSK_LPS_MCSF: BioMAP Diversity Plus: LPS Assay for Macrophage colony-stimulating factor (MCSF) Biomarker Activity (AID 2283083). As to conditions: primary human HUVEC with PBMC; actives raise or lower the signal. An outline of the steps: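 Human umbilical vein endothelial cells co-cultured with peripheral blood mononuclear cells were exposed to compound for 24 h. M-CSF levels were measured by ELISA, and bidirectional curve fitting used DMSO as the negative control and baseline.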

Read-out in test [10]: Tissue Factor, F3 (gene 2152)
Description: BSK_LPS_TissueFactor: BioMAP Diversity Plus: LPS Assay for Tissue Factor Biomarker Activity (AID 2283084). Particulars: primary human HUVEC with PBMC; actives raise or lower the signal. In short, it runs like this:
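Human umbilical vein endothelial cells co-cultured with peripheral blood mononuclear cells were dosed and stimulated with LPS. Cell-surface CD142 was quantified by ELISA at 24 h. Activity was fitted bidirectionally against DMSO baseline.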

Read-out in test [11]: Tumor necrosis factor (Homo sapiens) (UniProt P01375)
Description: BSK_LPS_TNFa: BioMAP Diversity Plus: LPS Assay for Tumour Necrosis Factor alpha (TNFa) Biomarker Activity (AID 2283085). As to conditions: primary human HUVEC with PBMC; actives raise or lower the signal. An outline of the steps: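 Primary human vascular co-culture of HUVEC and PBMC; TNFa ELISA 24 h after treatment, analysed as increase or decrease relative to DMSO control.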

Read-out in a further test: CD38, CD38 (gene 952)
The test can be described thus: BSK_SAg_CD38: BioMAP Diversity Plus: SAg Assay for CD38 Biomarker Activity (AID 2283087). As to conditions: primary human HUVEC with PBMC; actives raise or lower the signal. An outline of the steps: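 Fluorescence ELISA of cell-surface CD38 served as the read-out, with either increase or decrease fitted against DMSO controls. Cells were a human umbilical vein endothelium plus PBMC co-culture under SEB/TSST-1 stimulation, measured 24 h after dosing.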

Read-out in test [12]: CD40, CD40 (gene 958)
The test can be described thus: BSK_SAg_CD40: BioMAP Diversity Plus: SAg Assay for CD40 Biomarker Activity (AID 2283088). Particulars: primary human HUVEC with PBMC; actives raise or lower the signal. In short, it runs like this: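 Human umbilical vein endothelial cells co-cultured with PBMC; CD40 levels measured by ELISA with fluorescence read-out 24 h after chemical dosing. Gain or loss of signal fitted bidirectionally against DMSO baseline.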

Read-out in another test: CD69, CD69 (gene 969)
The test can be described thus: BSK_SAg_CD69: BioMAP Diversity Plus: SAg Assay for CD69 Biomarker Activity (AID 2283089).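 As to AC50: cell surface CD69 protein quantified by ELISA with fluorescence detection.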 Particulars: primary human HUVEC with PBMC; actives raise or lower the signal. In short, it runs like this: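 Endothelial/PBMC co-culture; chemical added; 24 h incubation; CD69 ELISA with fluorescence detection; bidirectional fit vs DMSO.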

Read-out in test [13]: Monocyte Chemoattractant Protein-1 (MCP1), CCL2 (gene 6347)
Description: BSK_SAg_MCP1: BioMAP Diversity Plus: SAg Assay for Monocyte Chemoattractant Protein-1 (MCP1) Biomarker Activity (AID 2283090). Particulars: primary human HUVEC with PBMC; actives raise or lower the signal. An outline of the steps: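 MCP-1 levels in the endothelial–PBMC SAg co-culture were quantified by ELISA at 24 h post-dosing; both increases and decreases versus DMSO scored. Cytotoxicity monitored by SRB total protein in parallel cultures.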

Read-out in test [14]: E-selectin (Homo sapiens) (UniProt P16581)
Description: BSK_SAg_Eselectin: BioMAP Diversity Plus: SAg Assay for Eselectin Biomarker Activity (AID 2283091). Particulars: primary human HUVEC with PBMC; actives raise or lower the signal. In short, it runs like this:
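HUVEC co-cultured with PBMC, compound dosed then read at 24 h; E-selectin measured by ELISA. Activity fitted bidirectionally against DMSO as negative control and baseline.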

Read-out in test [15]: Monokine induced gamma interferon (MIG), CXCL9 (gene 4283)
Description: BSK_SAg_MIG: BioMAP Diversity Plus: SAg Assay for Monokine induced gamma interferon (MIG) Biomarker Activity (AID 2283092). Particulars: primary human HUVEC with PBMC; actives raise or lower the signal. In short, it runs like this:
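Measures CXCL9 protein by ELISA in a human vascular primary-cell co-culture (umbilical vein endothelium with PBMC) 24 h after chemical addition. Activity is scored up or down from the DMSO control.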

The nature of test [16]: BSK_SAg_PBMCCytotoxicity: PBMC Cytotoxicity Assessment in the BioMAP Diversity Plus: SAg Assay (AID 2283093).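 Also: PBMC viability measured as Alamar Blue reduction fluorescence at 546/580 nm; fitted both ways against DMSO so a hit may be loss or gain of signal.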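 As to AC50: PBMC superantigen activated with SEB plus TSST-1 one hour after compound addition.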 As to conditions: primary human HUVEC with PBMC. An outline of the steps: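 Human umbilical vein endothelial cells co-cultured with PBMC; PBMC (75,000/well) pre-treated with compound 1 h, then activated with SEB and TSST-1 (20 ng/mL final each) for 90 h. Alamar Blue added 6 h, fluorescence 546/580 nm; bidirectional fit versus DMSO.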

Read-out in test [17]: Vascular cell adhesion molecule 1 (VCAM1), VCAM1 (gene 7412)
Description: BSK_LPS_VCAM1: BioMAP Diversity Plus: LPS Assay for Vascular cell adhesion molecule 1 (VCAM1) Biomarker Activity (AID 2283086). Particulars: primary human HUVEC with PBMC; actives raise or lower the signal. In short, it runs like this:
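Primary human vascular co-culture (umbilical vein endothelium plus PBMC) stimulated with LPS received chemical; 24 h later VCAM-1 was read by ELISA. Overt cytotoxicity was assessed by sulforhodamine B staining of parallel cultures at the same time point.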

The source made the active and inactive calls. The calls were made as follows: active = hit-call score of the fitted dose curve at least 0.9, where 1 is the maximum; inactive = score below 0.9.

E-selectin (Homo sapiens), sequence (P16581 whole entry, looked up): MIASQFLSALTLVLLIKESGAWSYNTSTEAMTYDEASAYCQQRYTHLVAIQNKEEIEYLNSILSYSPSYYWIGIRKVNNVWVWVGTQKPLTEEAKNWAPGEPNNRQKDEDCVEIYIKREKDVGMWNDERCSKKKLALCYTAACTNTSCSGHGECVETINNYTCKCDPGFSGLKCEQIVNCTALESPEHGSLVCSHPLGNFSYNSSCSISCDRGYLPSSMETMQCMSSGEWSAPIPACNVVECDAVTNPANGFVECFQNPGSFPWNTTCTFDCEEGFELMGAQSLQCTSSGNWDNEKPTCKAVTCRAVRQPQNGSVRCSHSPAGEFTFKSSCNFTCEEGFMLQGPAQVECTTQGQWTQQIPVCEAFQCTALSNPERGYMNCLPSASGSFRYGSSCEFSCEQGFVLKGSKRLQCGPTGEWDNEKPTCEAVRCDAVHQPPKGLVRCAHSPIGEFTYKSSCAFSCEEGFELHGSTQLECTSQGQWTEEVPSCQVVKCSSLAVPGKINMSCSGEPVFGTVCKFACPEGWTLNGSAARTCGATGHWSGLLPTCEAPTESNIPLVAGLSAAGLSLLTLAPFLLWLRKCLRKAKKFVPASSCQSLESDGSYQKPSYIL
Tumor necrosis factor (Homo sapiens), sequence (P01375 whole entry, looked up): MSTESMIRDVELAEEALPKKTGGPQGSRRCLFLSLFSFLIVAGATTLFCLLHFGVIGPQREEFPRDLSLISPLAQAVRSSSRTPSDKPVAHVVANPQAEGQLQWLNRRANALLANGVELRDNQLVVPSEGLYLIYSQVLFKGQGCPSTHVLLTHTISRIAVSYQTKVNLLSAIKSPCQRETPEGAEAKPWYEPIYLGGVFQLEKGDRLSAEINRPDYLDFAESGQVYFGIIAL

For `CCN1CCC2(CC1)COc1cc3c(cc12)N(C(=O)c1ccc(-c2ccc(-c4nnc(C)o4)cc2C)cc1)CC3`, the AC50 in [1] is 14.3 µM (active); in [2], 29.9 µM (active); with CD40, CD40 (gene 958) [3], 9.75 µM (active); in [4] it was 29.3 µM (active); in [5] it was 14.1 µM (active); in test [6], 14.7 µM (active). Further, the AC50 in [7] was 16.8 µM (active); in test [9] it was 16.7 µM (active); in test [10], 18.7 µM (active); in test [11], 14.3 µM (active); with CD38, CD38 (gene 952), 12.8 µM (active); in the test with CD40, CD40 (gene 958) [12], 18.7 µM (active). The half-maximal activity concentration (AC50) is 12 µM (active) with CD69, CD69 (gene 969); 12.6 µM (active) in test [13]; 13.3 µM (active) in test [14]; 30.8 µM (active) in test [15]; 12.6 µM (active) in test [16]. In [8], the result was inactive.

In the case of `CCOC(=O)/C=C(C)/C=C/C[C@@H](C)CCCC(C)C`, the concentration at half-maximal activity (AC50) was 30.2 µM (active) in test [1]; 31.2 µM (active) in test [2]; 20 µM (active) with CD40, CD40 (gene 958) [3]; 34.8 µM (active) in test [4]; 32.7 µM (active) in [5]; 38.7 µM (active) in test [6]. Besides, the concentration at half-maximal activity (AC50) in test [7] was 30.7 µM (active); in test [8] it was 10.1 µM (active); in test [9], 15.5 µM (active); in [10] it was 29.2 µM (active); in test [11], 33.2 µM (active); with CD38, CD38 (gene 952) it was 30.7 µM (active). Further, the AC50 is 25.8 µM (active) in the test with CD40, CD40 (gene 958) [12]; 20 µM (active) with CD69, CD69 (gene 969); 29 µM (active) in test [13]; 22.4 µM (active) in test [14]; 26.4 µM (active) in test [16]. Besides, the result in test [15] was inactive.

Turning to `Cc1ccccc1N`, the outcome in test [1] was “inactive”; in test [2], “inactive”; with CD40, CD40 (gene 958) [3] it was “inactive”; in test [4], “inactive”; in test [5], “inactive”; in test [6], “inactive”. The outcome in [7], in [8], in test [9], in [10], in [11] and in test [17] was inactive. For the same compound, the outcome was “inactive” with CD38, CD38 (gene 952); “inactive” in the test with CD40, CD40 (gene 958) [12]; “inactive” with CD69, CD69 (gene 969); “inactive” in test [13]; “inactive” in [14]; “inactive” in test [15]. In addition, in test [16], the result was inactive.

As to `COP(=S)(OC)Oc1ccc(Sc2ccc(OP(=S)(OC)OC)cc2)cc1`, the concentration at half-maximal activity (AC50) in test [1] is 10.4 µM (active); with CD40, CD40 (gene 958) [3] it was 20 µM (active); in [5] it was 3.97 µM (active); in test [6], 13.7 µM (active); in [7], 12.5 µM (active); in test [8], 9.58 µM (active). The AC50 in [9] was 20 µM (active); in the test with CD38, CD38 (gene 952) it was 14.5 µM (active); with CD40, CD40 (gene 958) [12], 14.8 µM (active); with CD69, CD69 (gene 969) it was 13.6 µM (active); in [13], 26.9 µM (active); in test [14] it was 30.4 µM (active). In addition, the result in [2], in test [4], in [10], in test [11], in [15] and in test [16] was inactive.

For `CCOP(=S)(OCC)Oc1ccc(S(C)=O)cc1` (stereo unspecified), the outcome in test [1] was “inactive”; in test [2] it was “inactive”; with CD40, CD40 (gene 958) [3] it was “inactive”; in test [4] it was “inactive”; in test [5], “inactive”; in [6] it was “inactive”. In addition, the outcome in [7] is “inactive”; in [8], “inactive”; in test [9] it was “inactive”; in test [10] it was “inactive”; in [11], “inactive”; with CD38, CD38 (gene 952), “inactive”. Moreover, the outcome in the test with CD40, CD40 (gene 958) [12] is “inactive”; with CD69, CD69 (gene 969), “inactive”; in [13] it was “inactive”; in test [14], “inactive”; in test [15] it was “inactive”; in test [16], “inactive”.
